Screens from PubChem BioAssay.
SW480 rereplic: A quantitative high throughput screen for small molecules that induce DNA re-replication in SW480 colon adenocarcinoma cells; Potency, µM (doses to about 46.1 µM), hits mostly activators; hit rate 1.8% among 340,000; SW480 DNA re-replication, Hoechst DNA content imaging, 48 h; AID 624297, 2012; note: nearly all actives have a fitted effect of over 55% in size
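First, 250 cells per well were seeded. Next, compound or vehicle (23 nL) was pinned in, plates sat 48 hr at 37 C. Finally Hoechst was added for 40 min before fluorescence scanning.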
ELG1 DNA repair: qHTS screen for small molecules that inhibit ELG1-dependent DNA repair in human embryonic kidney (HEK293T) cells expressing luciferase-tagged ELG1; HEK293T ELG1-luciferase reporter, luminescence, 16 h; DNA damage induced by 5-fluorouridine; Potency, µM (series often up to 46.1 µM), actives largely listed as inhibitors; hit rate 2.3% among 330,000; AID 504467, 2011; note: nearly all actives have a fitted effect of over 55% in size
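Cells (2,000 per well) received 5-fluorouridine plus test compound or DMSO and were incubated 16 hr at 37 °C, 5% CO2. Luciferase activity was read by luminescence 30 min after ONE-Glo addition; signal suppression marked inhibition of damage-induced ELG1 function.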
MCF10A rerep: A quantitative high throughput screen for small molecules that induce DNA re-replication in MCF 10a normal breast cells; MCF 10A DNA re-replication, Hoechst nuclear intensity, 48 h; Potency, µM (top dose mostly 46.1 µM), usual class: activators; hit rate 2.9% among 350,000; AID 624296, 2012; note: nearly all actives have a fitted effect of over 50% in size
KB-3-1 cytotox: qHTS assay for MDR1-selective chemotherapeutics: Primary screen using the parental adenocarcinoma cell KB-3-1; KB-3-1 viability, CellTiter-Glo ATP luminescence, 72 h; hit rate 1.4% among 400,000; AID 1347075, 2019; Potency, µM (series often up to 46.1 µM), most hits filed as cytotoxic; note: nearly all actives have a fitted effect of over 60% in size
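Parental KB-3-1 adenocarcinoma cells in phenol-red-free DMEM with 10% FBS were pin-treated with compounds at several concentrations, incubated 72 h at 37 °C, and viability read by CellTiter-Glo luminescence; concentration-effect curves were fitted after normalization.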
KB-V1 cytotox: qHTS assay for MDR1-selective chemotherapeutics: Primary screen using the drug-selected MDR subline cells KB-V1. KB-V1 MDR cells viability, CellTiter-Glo, 72 h. AID 1347076, 2019. hit rate 3.4% among 400,000. Potency, µM (series often up to 46.1 µM), usual class: cytotoxic; note: nearly all actives have a fitted effect of over 60% in size
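Readout: CellTiter-Glo luminescence, 10 min after addition. Cells: KB-V1 MDR subline, 72 h at 37 degrees C with compound. Analysis: corrected, normalized data fitted to concentration-effect curves.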
Hits are given with their value; - = inactive; ? = inconclusive; . = no result given; [ ] = another dose, or the depositor's remark. Compounds with a hit are over-represented: about 8.1% of the library has one in this group of screens. Calls come from the whole dose curve; as a rule, active = well fitted curve in the direction sought with a large enough effect; inconclusive = small, poorly fitted or top-dose-only effect, or another doubt; inactive = no such curve, though single readings can be large; an effect the other way counts as inactive or inconclusive.

SMILES | SW480 rereplic | ELG1 DNA repair | MCF10A rerep | KB-3-1 cytotox | KB-V1 cytotox
c1ccc(-c2nc(NCCCn3ccnc3)c3oc4ccccc4c3n2)cc1 | ? | ? | ? | ? | 5.8µM
Cc1ccc(NN2C(=O)C=C(c3ccc(Cl)cc3)C2=O)cc1 | ? | ? | 15µM | ? | 12µM
O=C(Nc1ccc(F)c(F)c1)c1cc(S(=O)(=O)N2CCN(c3ccccn3)CC2)ccc1F | - | 16.4µM | - | - | 10.3µM
O=C(Cn1ncc2ccsc2c1=O)N1CCN(c2ccc(Cl)cc2)CC1 | . | . | . | ? | 21µM
CC(C)(C)OC(=O)N1CCc2onc(-c3ccc(Cl)cc3)c2C1=O | . | . | . | - | -
Cc1cc(-c2ccccc2)nc(N/N=C/c2ccccc2)n1 | - | ? | - | - | -
COc1ccc(CN2C[C@@H](CO)O[C@@H](n3cnc4c(NCCCO)ncnc43)C2)cc1 | . | . | . | ? | -
CC(=O)c1ccc(N2CCN(C(=O)c3cc4c(s3)-c3ccccc3OC4)CC2)cc1 | . | . | . | - | 16µM
CCc1nnc(NC(=O)CSc2nc(-c3ccccc3)cc(-c3ccc(F)cc3)c2C#N)s1 | 10.3µM | - | 4.11µM | ? | ?
CCn1cc(C(=O)NCc2ccc(Cl)cc2)c(=O)c2cc(S(=O)(=O)N(C)C)ccc21 | ? | ? | ? | - | 14.6µM
CN(C)c1cccc(F)c1C(=O)NC(=O)Nc1ccc(Cl)cc1 | ? | . | 10µM | 3.7µM | 1.8µM
CCOC(=O)C1CCCN(c2cc(C)nc3cc(-c4ccc(Cl)cc4)nn23)C1 (stereo not drawn) | - | 26µM | - | - | -
O=C(CC(SCCO)c1ccc([N+](=O)[O-])cc1)c1ccco1 (stereo not drawn) | - | ? | - | 21µM | -
O=C(C1CC(=O)N(c2ccc(F)cc2)C1)N1CCOCC1 (stereo not drawn) | - | - | - | - | -
O=C(NCCc1ccccc1)c1ccc(NC(=O)C2CC2)cc1 | -[9.22 µM] | . | - | - | ?
N#Cc1ccc(OCC(=O)NCCCN2CCCC2=O)cc1 | . | . | . | - | -
C/C(=N\N1CCN(Cc2ccc(Cl)cc2)CC1)c1ccc(F)cc1 | - | ? | - | - | -
O=C1CC(c2nc3ccccc3[nH]2)CN1c1cccc(C(F)(F)F)c1 (stereo not drawn) | - | - | - | - | -
Cc1ccc(C(=O)c2cn(CC(=O)Nc3ccc4c(c3)OCCO4)c3nc(C)ccc3c2=O)cc1 | . | . | . | - | -
O=C(Cc1ccccc1)c1ccc(O)cc1O | - | . | - | - | -
Cc1nn(C)c(Oc2cccc(Cl)c2)c1C(=O)Nc1ccc(F)cc1 | - | - | - | - | 15µM
COc1cccc(C(=O)O/N=C(\N)c2ccc([N+](=O)[O-])cc2)c1OC | - | ? | - | - | -
O=C(CCCN1CCN(c2ccccc2)CC1)c1ccc(F)cc1 | . | . | . | - | -
Cc1nc(N2CCN(C(=O)c3ccco3)CC2)c2c3c(sc2n1)CC(C)CC3 (stereo not drawn) | - | ? | ? | - | 8.2µM
O=S(=O)(c1ccc2oc3ccccc3c2c1)N1CCOCC1 | - | - | - | - | 16µM
SMILES | SW480 rereplic | ELG1 DNA repair | MCF10A rerep | KB-3-1 cytotox | KB-V1 cytotox
CC(C)NS(=O)(=O)c1ccc(OCC(=O)Nc2ccc(F)cc2F)cc1 | - | - | - | - | 16.4µM
CCN(CCC(=O)Nc1ccc(Br)c(C)c1)Cc1ccccc1 | - | - | - | ? | ?
O=C(/C=C/c1ccccc1F)c1cccc([N+](=O)[O-])c1 | - | ? | 20.6µM | - | -
Cc1cc(C)c(S(=O)(=O)n2ccc3ccccc32)c(C)c1 | - | - | ? | 23µM | ?
Cc1cc(NC(=O)C(C)SCC(=O)N(Cc2ccccc2)c2ccccc2)no1 (stereo not drawn) | - | - | ? | ? | 6.51µM
COC(=O)c1cc(OC)c(OC)cc1NC(=O)CCc1ccc(C)o1 | - | ? | - | - | -
Cc1ccc2nc(SC(C)C(=O)Nc3cccc([N+](=O)[O-])c3)[nH]c2c1 (stereo not drawn) | - | ? | - | ? | 4.11µM
CCCCn1c(N)c(N(CCOC)C(=O)COC(=O)CCOc2ccccc2C)c(=O)[nH]c1=O | - | ? | - | - | ?
COc1ccc(OC)c(CN2CCN(S(=O)(=O)c3ccccc3)CC2)c1 | - | . | - | - | -
CCc1ccc(NC(=O)N2CCC(N3CCN(Cc4ccc(C)cc4)C(=O)C3=O)CC2)cc1 | . | . | . | - | ?
COc1ccc(C2Nc3ccccc3NC3=C2C(=O)CC(C)(C)C3)c(OC)c1OC (stereo not drawn) | - | - | - | - | -
COc1cccc(CNc2nc3cc(-c4ccc(C(=O)N5CCN(C)CC5)cc4)sc3c(=O)n2C)c1 | . | . | . | - | -
COc1ccc(OC)c(-c2csc(NC(=O)Cc3ccccc3F)n2)c1 | ? | ? | 21µM | - | ?
CCOc1ccc(N(CC(=O)Nc2ccccc2Cl)S(C)(=O)=O)cc1 | 21µM | - | ? | ? | ?
O=C(CN1CCOCC1)Nc1ccc(Br)cn1 | 21µM | - | ? | - | -
Cc1ccc(S(=O)(=O)NCCc2nnc3ccc(N4CCOCC4)nn23)cc1 | . | . | . | - | -
CN1CCN(C2=C(Cl)C(=O)N(CCc3ccccc3)C2=O)CC1 | - | ? | - | - | -
O=C1N(c2ccccc2C(F)(F)F)O[C@@]1(c1ccccc1)C1CCCC1 | - | - | 16.4µM | - | -
CC(C)OC(=O)c1c(N)n(CCCN2CCOCC2)c2nc3ccccc3nc12 | ? | - | - | - | -
COCCNC(=O)C1CCCN(C(=O)c2oc3ccccc3c2C)CC1 (stereo not drawn) | . | . | . | - | -
COc1cccc(Cn2c(C3CC3)nc3ccc(NC(=O)c4ccco4)cc3c2=O)c1 | . | 23.1µM | . | . | .
Cc1cccc(N2CCN(c3nc(C)cc(C)c3C#N)CC2C)c1 (stereo not drawn) | ? | ? | 18µM | ? | -
Cc1c(NC(=O)/C(C#N)=C/c2c(N3CCCCC3)nc3ccccn3c2=O)c(=O)n(-c2ccccc2)n1C | - | - | - | - | -
CCCCn1c(Oc2ccc(C(=O)OC)cc2)nc2c1c(=O)n(C)c(=O)n2C | - | 21µM | - | - | 16µM
COc1ccc(NS(=O)(=O)c2ccc(N3CCOCC3)c(NC(=O)c3ccc(OC)cc3)c2)cc1 | - | ? | - | - | 18µM
CCCCCCCn1c2c(c(=N)c3ccccc31)CCC2 | ? | 4.1µM | ? | ? | ?
Oc1cc(OCc2ccccc2)ccc1-c1[nH]ncc1-c1ccccc1 | - | - | 23µM | - | -
CCCCS(=O)CC(O)COc1ccc(C(C)(C)C)cc1 (stereo not drawn) | - | - | ? | - | 21µM
Cc1cccc(N2C(=O)CC(Sc3nc(C)c4c(n3)CCCC4)C2=O)c1 (stereo not drawn) | 5.8µM | - | - | - | 16µM
